# Results filed as inconclusive are left out. The source made the active and inactive calls. Rule for the calls, unless noted: active = hit-call score of the fitted dose curve at least 0.9, where 1 is the maximum; inactive = score below 0.9.
# Columns and labels:
# [1] = TAMU_PeakParms_SingleDonor1434_QT: Texas A&M University (TAMU) 1.5-hr Human Induced Pluripotent Stem Cell (iPSC)-derived Cardiomyocytes Calcium (Ca+2) Flux Assay for Cardiotoxicity: QT (decay-rise ratio) (AID 2284235; active = hit-call score of the fitted dose curve at least 0.9, where 1 is the maximum)
# Outline: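 iPSC-derived cardiomyocytes (single donor 1434) dosed at 0.2, 1, 10, 100 uM final in 0.5% DMSO, 90 min at 37C. Ca2+ flux fluorescence decay/rise ratio; EC05 (5% increase versus DMSO) as POD, excluding beat-arrest and severe-notch data.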
# [2] = TAMU_PeakParms_SingleDonor1434_Asystole: Texas A&M University (TAMU) 1.5-hr Human Induced Pluripotent Stem Cell (iPSC)-derived Cardiomyocytes Calcium (Ca+2) Flux Assay for Cardiotoxicity: Asystole (quiescence of beating) (AID 2284328; active = hit-call score of the fitted dose curve at least 0.9, where 1 is the maximum)
# Outline: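 Human iPSC-derived cardiomyocytes (donor 1434) were exposed to 0.2, 1, 10 and 100 uM compound in 0.5% DMSO for 90 min at 37C. Ca2+-dye fluorescence gave average peak frequency; POD is EC95, a 95% beat-rate drop versus DMSO.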
# [3] = molecular target: D(1A) dopamine receptor (Homo sapiens) (UniProt P21728); test: NVS_GPCR_hDRD1: NovaScreen (NVS) G Protein-Coupled Receptor Assay for human Dopamine Receptor D1 (DRD1) (AID 2283269; active = hit-call score of the fitted dose curve at least 0.9, where 1 is the maximum)
# Sequence of D(1A) dopamine receptor (Homo sapiens) (P21728 whole entry, looked up): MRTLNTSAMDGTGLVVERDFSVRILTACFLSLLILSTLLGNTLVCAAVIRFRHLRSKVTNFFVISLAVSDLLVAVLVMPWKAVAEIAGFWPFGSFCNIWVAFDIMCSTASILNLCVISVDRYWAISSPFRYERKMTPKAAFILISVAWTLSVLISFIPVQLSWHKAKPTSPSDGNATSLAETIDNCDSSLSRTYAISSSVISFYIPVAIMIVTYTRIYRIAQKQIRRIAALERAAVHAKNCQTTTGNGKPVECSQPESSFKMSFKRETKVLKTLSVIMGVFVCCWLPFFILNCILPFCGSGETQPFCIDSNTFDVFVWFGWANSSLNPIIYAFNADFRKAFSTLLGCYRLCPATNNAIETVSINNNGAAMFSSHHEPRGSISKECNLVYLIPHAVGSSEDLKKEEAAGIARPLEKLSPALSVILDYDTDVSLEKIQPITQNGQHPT
# Outline: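 Cell-free radioligand binding to human DRD1 from HEK293 membranes, read 1 h after dosing by filter-based scintillation counting. Loss of signal versus DMSO baseline marks displacement. Primary screen at 25 uM single concentration in duplicate; actives followed up in concentration series.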
# [4] = molecular target: human Beta-secretase (BACE), BACE1 (gene 23621) (UniProt P56817); test: NVS_ENZ_hBACE: NovaScreen (NVS) Enzymatic Assay for human Beta-secretase (BACE) (AID 2283140; active = hit-call score of the fitted dose curve at least 0.9, where 1 is the maximum;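 note: hits are inhibitors that reduce fluorescent substrate signal versus DMSO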)
# Sequence of human Beta-secretase (BACE), BACE1 (gene 23621) (P56817 whole entry, looked up): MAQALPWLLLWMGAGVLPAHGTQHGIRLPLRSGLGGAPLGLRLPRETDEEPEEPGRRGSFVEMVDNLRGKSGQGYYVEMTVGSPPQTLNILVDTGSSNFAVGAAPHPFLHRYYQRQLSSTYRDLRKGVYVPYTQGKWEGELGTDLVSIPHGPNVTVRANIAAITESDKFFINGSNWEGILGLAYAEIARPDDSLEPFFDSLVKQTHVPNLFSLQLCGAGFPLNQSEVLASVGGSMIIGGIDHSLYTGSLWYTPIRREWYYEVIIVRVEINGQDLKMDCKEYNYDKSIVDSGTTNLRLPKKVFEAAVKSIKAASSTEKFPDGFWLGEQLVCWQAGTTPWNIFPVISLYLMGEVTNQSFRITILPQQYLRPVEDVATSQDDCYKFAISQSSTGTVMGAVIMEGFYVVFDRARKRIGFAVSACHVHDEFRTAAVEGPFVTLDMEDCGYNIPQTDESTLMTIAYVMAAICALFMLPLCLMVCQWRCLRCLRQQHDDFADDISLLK
# Outline: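 Cell-free assay of recombinant Sf9-expressed human BACE with fluorescent substrate, read by fluorescence intensity after 1 h. Primary screen in duplicate at 25 uM; actives then run in concentration series; loss of signal relative to DMSO.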
# [5] = molecular target: human Thromboxane A2 Receptor (TXA2), TBXA2R (gene 6915) (UniProt P21731); test: NVS_GPCR_hTXA2: NovaScreen (NVS) G Protein-Coupled Receptor Assay for human Thromboxane A2 Receptor (TXA2) (AID 2283282; active = hit-call score of the fitted dose curve at least 0.9, where 1 is the maximum;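 note: actives reduce bound radioligand signal relative to DMSO baseline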)
# Sequence of human Thromboxane A2 Receptor (TXA2), TBXA2R (gene 6915) (P21731 whole entry, looked up): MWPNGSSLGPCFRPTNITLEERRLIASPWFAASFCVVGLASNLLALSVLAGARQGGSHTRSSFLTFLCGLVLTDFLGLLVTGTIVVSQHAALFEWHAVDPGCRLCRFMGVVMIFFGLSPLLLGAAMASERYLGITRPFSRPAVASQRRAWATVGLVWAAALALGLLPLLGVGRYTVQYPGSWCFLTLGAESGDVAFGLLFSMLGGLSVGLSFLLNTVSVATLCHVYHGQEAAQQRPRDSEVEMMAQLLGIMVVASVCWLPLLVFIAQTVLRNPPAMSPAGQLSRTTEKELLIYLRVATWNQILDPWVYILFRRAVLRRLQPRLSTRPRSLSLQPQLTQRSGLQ
# Outline: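 Screening ran at 25 uM in duplicate, with concentration series for confirmed actives. Each test measures radioligand binding to human platelet protein after 1 h, cell-free, using filter-based scintillation detection of signal loss relative to DMSO.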
# [6] = IUF_NPC1b_proliferation_BrdU_72hr: Leibniz Research Institute for Environmental Medicine (IUF) 72-hour Neural Progenitor Cell Bromodeoxyuridine (BrdU) Proliferation Assay (NPC1b) (AID 2284207)
# Outline: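 hNPC spheres (primary, GW 16-19 fetal cortex), single sphere/well, EGF+FGF medium; 72 h compound, no renewal; BrdU pulse last 16 h; luminescent ELISA; activity vs DMSO baseline; growth-factor withdrawal as positive control.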
# [7] = IUF_NPC1a_proliferation_area_72hr: Leibniz Research Institute for Environmental Medicine (IUF) 72-hour Neural Progenitor Cell Proliferation Area Assay (NPC1a) (AID 2284208)
# Outline: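 Measured in 3D suspension: each well held one primary hNPC sphere grown with EGF and FGF at pH 7.2-7.6. Compound stayed on for 72 h, then area was imaged; spheres lacking growth factors defined reduced proliferation.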
# [8] = IUF_NPC1_viability_72hr: Viability Assessment at 72 hours in the Leibniz Research Institute for Environmental Medicine (IUF) Neural Progenitor Cell Proliferation Assay (NPC1) (AID 2284209)
# Outline: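 Single spheres (0.25-0.35 mm) of human fetal cortex-derived neural progenitor cells were grown in proliferation medium with EGF and FGF at 37C and 5% CO2. They were exposed for 72 h without renewal, and viability was read by alamar blue resorufin fluorescence.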
# [9] = IUF_NPC2c_oligodendrocyte_migration_120hr: Leibniz Research Institute for Environmental Medicine (IUF) 120-hour Neural Progenitor Cell Migration Assay for Oligodendrocyte Migration (NPC2c) (AID 2284297);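 note: O4-positive oligodendrocyte migration distance divided by radial glia migration distance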
# Outline: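 Using fetal brain neural progenitor spheres differentiating in N2 medium at 37C, compounds were present for 120 h. Oligodendrocyte migration distance, normalized to radial glia migration, was measured from imaged O4 staining.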
# [10] = IUF_NPC2a_radial_glia_migration_120hr: Leibniz Research Institute for Environmental Medicine (IUF) 120-hour Neural Progenitor Cell Migration Assay for Radial Glia Migration (NPC2a) (AID 2284298)
# Outline: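 Exposure of 0.3 mm primary hNPC spheres runs day 0 to 120 h with a half-volume medium change at day 3. Fixed cells get Hoechst staining; high-content analysis of nuclear positions yields radial glia migration distance per well, compared against DMSO controls.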
# [11] = IUF_NPC2a_radial_glia_migration_72hr: Leibniz Research Institute for Environmental Medicine (IUF) 72-hour Neural Progenitor Cell Migration Assay for Radial Glia Migration (NPC2a) (AID 2284299)
# Outline: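 Human fetal neural progenitor spheres (0.3 mm) plated on poly-D-lysine/laminin in N2 differentiation medium and exposed from day 0 at 7 concentrations; radial glia migration distance from sphere edge measured at 72 h on brightfield images, mean of four directions, vs DMSO.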
# [12] = IUF_NPC2b_neuronal_migration_120hr: Leibniz Research Institute for Environmental Medicine (IUF) 120-hour Neural Progenitor Cell Migration Assay for Neuron Migration (NPC2b) (AID 2284300)
# Outline: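 Fetal human NPC spheres migrate on PDL/laminin during 120 h compound treatment; neuronal migration distance, glia-normalized, scored versus DMSO control.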
# [13] = IUF_NPC3_neuronal_differentiation_120hr: Leibniz Research Institute for Environmental Medicine (IUF) 120-hour Neuronal Differentiation Assay (NPC3) (AID 2284301)
# Outline: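 Primary human fetal neural progenitor spheres (GW 16-19, 0.3 mm) plated on poly-D-lysine/laminin in N2 medium, exposed from day 0 for 120 h with half-medium refresh at day 3. TUBB3+ cells as percent of Hoechst nuclei in migration area; DMSO baseline.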
# [14] = IUF_NPC4_neurite_length_120hr: Leibniz Research Institute for Environmental Medicine (IUF) 120-hour Neuronal Morphology Assay for Neurite Length (NPC4) (AID 2284302)
# Outline: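 Human fetal cortex (GW 16-19) neural progenitor spheres, 0.3 mm, were plated on poly-D-lysine/laminin in N2 differentiation medium and exposed from day 0 for 120 h, half-feeding at day 3. Mean TUBB3+ neurite length (µm) came from skeletonized images, relative to DMSO.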
# [15] = IUF_NPC4_neurite_area_120hr: Leibniz Research Institute for Environmental Medicine (IUF) 120-hour Neuronal Morphology Assay for Neurite Area (NPC4) (AID 2284305; active = hit-call score of the fitted dose curve at least 0.9, where 1 is the maximum)
# Outline: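 Human fetal cortex-derived neural progenitor spheres (0.3 mm, GW 16-19) plated on poly-D-lysine/laminin in N2 differentiation medium and exposed from day 0 for 120 h across 7 concentrations plus solvent control. Neurite area is mean pixel area per TUBB3-positive neuron via skeletonization, analysed relative to DMSO.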
# [16] = IUF_NPC2-5_cytotoxicity_72hr: Cytotoxicity Assessment at 72 hours in the Leibniz Research Institute for Environmental Medicine (IUF) Neural Progenitor Cell Migration and Differentiation Assay for Cytotoxicity (NPC2-5) (AID 2284306; active = hit-call score of the fitted dose curve at least 0.9, where 1 is the maximum;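 note: LDH release into supernatant measured by resorufin fluorescence marking membrane damage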)
# Outline: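 Human fetal (GW 16-19) neural progenitor spheres, 0.3 mm, plated on poly-D-lysine/laminin in N2 differentiation medium and exposed from day 0 to 7 concentrations plus solvent control (DMSO ≤0.1%). LDH-dependent resazurin-to-resorufin fluorescence in supernatant at 72 h.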
# [17] = IUF_NPC2-5_cytotoxicity_120hr: Cytotoxicity Assessment at 120 hours in the Leibniz Research Institute for Environmental Medicine (IUF) Neural Progenitor Cell Migration and Differentiation Assay (NPC2-5) (AID 2284307; active = hit-call score of the fitted dose curve at least 0.9, where 1 is the maximum;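 note: LDH released into supernatant as membrane damage marker via resorufin fluorescence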)
# Outline: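 Membrane-integrity loss is quantified by LDH in supernatant after five days of exposure of migrating, differentiating human fetal NPC spheres; seven serially diluted concentrations are tested with DMSO kept at or below 0.1%.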
# [18] = IUF_NPC2-5_cell_number_120hr: Cell Number Assessment at 120 hours in the Leibniz Research Institute for Environmental Medicine (IUF) Neural Progenitor Cell Migration and Differentiation Assay (NPC2-5) (AID 2284308);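 note: count of Hoechst-stained nuclei in migration zone around plated human neural progenitor spheres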
# Outline: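 Seven-point serial dilutions plus solvent control were applied to plated 0.3 mm hNPC spheres at differentiation start, with medium half-replaced at day 3. Nuclei positive for Hoechst in the migration zone were enumerated at 120 h.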
# [19] = IUF_NPC2-5_viability_120hr: Viability Assessment at 120 hours in the Leibniz Research Institute for Environmental Medicine (IUF) Neural Progenitor Cell Migration and Differentiation Assay (NPC2-5) (AID 2284312)
# Outline: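 Human fetal (GW 16-19) neural progenitor spheres of 0.3 mm were plated on poly-D-lysine/laminin in N2 differentiation medium and exposed from day 0 for 120 h, with half-medium refresh at day 3. Viability was read as alamar blue resazurin-to-resorufin fluorescence against DMSO.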
# [20] = IUF_NPC1_cytotoxicity_72hr: Cytotoxicity Assessment at 72 hours in the Leibniz Research Institute for Environmental Medicine (IUF) Neural Progenitor Cell Proliferation Assay (NPC1) (AID 2284332; active = hit-call score of the fitted dose curve at least 0.9, where 1 is the maximum;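 note: rising LDH signal means more cytotoxicity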)
# Outline: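 Human fetal neural progenitor spheres (0.3 mm) in EGF/FGF proliferation medium, 37C, exposed 72 h without renewal. LDH release in supernatant read by resorufin fluorescence; gain of signal scored relative to dynamic range.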
smiles,measurement,setting,value
Nc1nc(N)c2nc(-c3ccccc3)c(N)nc2n1,outcome,[1],inactive
same,outcome,[2],inactive
CC(=[OH+])/C=C(/C)[O-].CC(=[OH+])/C=C(/C)[O-].CC(=[OH+])/C=C(/C)[O-].[Fe],outcome,[3],inactive
CCCCCCCCCC/C=C/C1CC(=O)OC1=O (stereo not given),AC50,[4],45400 nM (active)
same,outcome,[5],inactive
Oc1cccc2ccccc12,outcome,[6],inactive
same,outcome,[7],inactive
same,AC50,[8],2440 nM (active)
same,outcome,[9],inactive
same,outcome,[10],inactive
same,outcome,[11],inactive
same,outcome,[12],inactive
same,outcome,[13],inactive
same,outcome,[14],inactive
same,outcome,[15],inactive
same,outcome,[16],inactive
same,AC50,[17],216 nM (active)
same,outcome,[18],inactive
same,outcome,[19],inactive
same,outcome,[20],inactive

# — PubChem BioAssay (EPA / NIEHS)
